# Results taken from PubChem BioAssay (NCATS).
# Records with an inconclusive call do not appear. The source made the active and inactive calls. Unless noted, the call rests on the fitted dose curve; in most records, active means well fitted curve in the direction sought with a large enough effect; inconclusive means small, poorly fitted or top-dose-only effect, or another doubt; inactive means no such curve, though single readings can be large; an effect the other way counts as inactive or inconclusive.
# Assays:
# [1] = target: Cytochrome P450 2C9 (Homo sapiens) (UniProt P11712); assay: Cytochrome P450 family 2 subfamily C member 9 (CYP2C9) small molecule antagonists: luciferase biochemical (cell-free) qHTS assay (AID 1645842; active means well fitted curve in the direction sought with a large enough effect in the repeat runs; an effect the other way counts as inactive or inconclusive; further: nearly all actives have a fitted effect of over 55% in size; on activity change, negative = inhibition: on the % scale 0 is the no-effect control and ±100 the full control effect)
# Summary of the method: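 Luminescence, after 20 min with luciferin detection reagent, reflected CYP2C9 turnover during a 1 h NADPH-driven reaction at 37C. Enzyme-substrate mix contained 0.4% bovine serum albumin and was preincubated with compound 10 min at room temperature.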
# [2] = Primary qHTS for inhibitors of nuclear receptor binding SET domain protein 2 (NSD2) in an isogenic RCH-ACV NSD2 p.E1099K mutant (9B) (AID 1645876); further: nearly all actives have a fitted effect of over 70% in size
# [3] = Primary qHTS for inhibitors of nuclear receptor binding SET domain protein 2 (NSD2) in an RCH-ACV wild type WT cells (2C) (AID 1645877); further: nearly all actives have a fitted effect of over 70% in size
# [4] = target: Catechol O-methyltransferase (Homo sapiens) (UniProt P21964); assay: Confirmatory Screen for Target Class Profiling of Small Molecule Inhibitors of Methyltransferases (AID 1745852; calls by dose curve; on activity change, negative = inhibition: on the % scale 0 is the no-effect control and ±100 the full control effect); settings: MTase-Glo luminescence, SAH detection, recombinant enzyme; measured here: COMT max response; stronger effect = lower value
# [5] = target: Guanidinoacetate N-methyltransferase (Homo sapiens) (UniProt Q14353); assay: as above; settings: activity change, negative = inhibition: at 57.3 µM (top of the series) unless noted
# [6] = target: Nicotinamide N-methyltransferase (Homo sapiens) (UniProt P40261); assay: as above; settings: MTase-Glo luminescence, SAH detection, recombinant enzyme; measured here: NNMT max response; stronger effect = lower value
# [7] = target: Phenylethanolamine N-methyltransferase (Homo sapiens) (UniProt P11086); assay: as above; settings: MTase-Glo luminescence, SAH detection, recombinant enzyme; measured here: PNMT max response; stronger effect = lower value
# Potency means the concentration at half of the fitted maximal effect.
# Catechol O-methyltransferase (Homo sapiens), sequence (P21964 whole entry, looked up): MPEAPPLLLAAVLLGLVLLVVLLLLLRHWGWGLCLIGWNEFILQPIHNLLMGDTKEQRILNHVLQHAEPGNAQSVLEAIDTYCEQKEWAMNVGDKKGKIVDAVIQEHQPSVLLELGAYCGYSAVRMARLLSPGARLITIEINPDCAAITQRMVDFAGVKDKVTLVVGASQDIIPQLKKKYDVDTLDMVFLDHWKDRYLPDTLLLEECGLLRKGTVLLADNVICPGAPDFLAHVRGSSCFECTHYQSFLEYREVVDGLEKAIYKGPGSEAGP
# Cytochrome P450 2C9 (Homo sapiens), sequence (P11712 whole entry, looked up): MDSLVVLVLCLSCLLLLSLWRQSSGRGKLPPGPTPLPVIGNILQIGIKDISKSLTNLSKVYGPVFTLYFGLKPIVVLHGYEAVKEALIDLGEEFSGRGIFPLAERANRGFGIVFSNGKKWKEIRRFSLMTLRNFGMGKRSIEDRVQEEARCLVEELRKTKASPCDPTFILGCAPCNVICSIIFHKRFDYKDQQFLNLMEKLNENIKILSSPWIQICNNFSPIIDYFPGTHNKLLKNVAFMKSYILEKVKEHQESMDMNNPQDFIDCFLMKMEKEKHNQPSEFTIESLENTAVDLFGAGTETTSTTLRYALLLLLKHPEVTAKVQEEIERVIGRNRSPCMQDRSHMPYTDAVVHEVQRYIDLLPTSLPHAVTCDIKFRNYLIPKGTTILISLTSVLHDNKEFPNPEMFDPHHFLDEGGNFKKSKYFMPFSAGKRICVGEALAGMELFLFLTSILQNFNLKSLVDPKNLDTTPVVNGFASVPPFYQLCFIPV
# Phenylethanolamine N-methyltransferase (Homo sapiens), sequence (P11086 whole entry, looked up): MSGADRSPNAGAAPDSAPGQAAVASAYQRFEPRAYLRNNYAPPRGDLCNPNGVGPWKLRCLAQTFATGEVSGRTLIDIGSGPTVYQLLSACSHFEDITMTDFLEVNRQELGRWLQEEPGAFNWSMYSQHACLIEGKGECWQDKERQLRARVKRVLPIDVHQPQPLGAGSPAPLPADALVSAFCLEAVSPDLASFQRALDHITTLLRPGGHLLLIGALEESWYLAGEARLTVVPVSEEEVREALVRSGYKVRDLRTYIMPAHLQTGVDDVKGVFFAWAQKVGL
# Nicotinamide N-methyltransferase (Homo sapiens), sequence (P40261 whole entry, looked up): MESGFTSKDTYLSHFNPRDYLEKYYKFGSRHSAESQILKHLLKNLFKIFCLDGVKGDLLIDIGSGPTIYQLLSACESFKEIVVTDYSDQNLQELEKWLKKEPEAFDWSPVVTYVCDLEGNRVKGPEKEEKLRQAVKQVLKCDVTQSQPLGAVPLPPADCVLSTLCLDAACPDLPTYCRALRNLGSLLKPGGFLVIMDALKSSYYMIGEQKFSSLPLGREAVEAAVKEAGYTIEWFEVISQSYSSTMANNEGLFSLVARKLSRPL
SMILES,"activity change, negative = inhibition [1]",Potency [2],Potency [3],activity [4] [%],"activity change, negative = inhibition [5]",activity [6] [%],activity [7] [%],Potency [1],Potency [5]
CCC(=C(c1ccc(OCCN2CCCC2)cc1)c1ccc(OCCN2CCCC2)cc1)c1ccccc1,1.82% [at 11.5 µM] (inactive),3.65 µM (active),3.65 µM (active),-7.7,-5.33% [at 12.7 µM],-3.61,-4.76,–,–
COc1ccc(NC(=O)c2ccc(-c3ccc(-c4nnc(C)o4)cc3C)cc2)cc1N1CCN(C)CC1,–,20.5 µM (active),10.3 µM (active),–,–,–,–,19 µM (active),–
CCOc1ccc(S(=O)(=O)N2CCCCCC2)c2ccccc12,–,inactive,inactive,–,–,–,–,7.56 µM (active),–
Cc1cc(Nc2nc(-c3ccccc3)nc3ccccc23)n[nH]1,–,2.9 µM (active),3.25 µM (active),–,–,–,–,10.7 µM (active),–
COc1cc(Br)c(S(=O)(=O)Nc2ccc(Cl)c(O[C@@H]3CCN(C)C3)c2)cc1OC,–,12.9 µM (active),11.5 µM (active),–,–,–,–,10.7 µM (active),–
COCCCNC(=O)c1ccc(Cn2c(=O)c3ccccc3n(Cc3ccc(C(C)C)cc3)c2=O)cc1,–,inactive,inactive,–,–,–,–,1.51 µM (active),–
O=C(NCCCCN1CCN(c2cccc(Cl)c2Cl)CC1)c1cc2ccccc2s1,–,20.5 µM (active),23 µM (active),–,–,–,–,3.79 µM (active),–
COc1cc2c(cc1OCCCN1CCCC1)N=C(N)C21CCC1,–,inactive,inactive,–,–,–,–,inactive,–
N#Cc1ccc(COC[C@H]2O[C@@H](n3c(NCc4ccc(Cl)c(Cl)c4)nc4c(N)ncnc43)[C@H](O)[C@@H]2O)cc1,–,14.8 µM (active),9.34 µM (active),-4.68,–,-79.6,-74.2,10.7 µM (active),23.5 µM (active)
N#Cc1cnc2c(Cl)cc(NCc3cn(CCN4CCCCCC4)nn3)cc2c1Nc1ccc(F)c(Cl)c1,–,20.5 µM (active),11.5 µM (active),-24.8,–,-26.2,-36.9,3.38 µM (active),15.2 µM (active)
CCCCNc1ncc(C(=O)NCc2ccc(-n3ccnc3)cc2)c(NC2CCC(O)CC2)n1 (stereo unspecified),–,5.78 µM (active),4.59 µM (active),-11.6,-6.08%,-47.3,-34.7,0.849 µM (active),–
COc1cc2c(cc1-c1c(C)noc1C)ncc1[nH]c(=O)n(C(C)c3ccccn3)c12 (stereo unspecified),–,0.325 µM (active),0.325 µM (active),-17.8,3.12%,-29.4,0.401,5.35 µM (active),–
